Source: PubChem BioAssay (several laboratories)
UHRF1 binding: UHRF1 methyl-DNA binding inhibition; UHRF1 binding to methylated oligo, TR-FRET; inhibition, % at 4.4 µM; 370,000 tested, 0.75% active; in the data active = inhibition above about 21%;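 note: UHRF1 SRA domain binding a hemimethylated CpG hairpin DNA probe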
MBD2 DNA inh: MBD2-methylated oligo binding inhibition; TR-FRET, MBD2 binding to methylated oligonucleotide; inhibition, % at 4.4 µM; 370,000 tested, 0.31% active; AID 686964; in the data active = inhibition above about 13%
UBC13 inh: human UBC13 polyubiquitination inhibition; inhibition, % at 20 µM; P61088; UBC13 polyubiquitin chain formation, TR-FRET; 330,000 tested, 0.47% active; AID 485273; in the data active = inhibition above about 45%, passing the limit was not always enough
Neddylation inh: cullin neddylation inhibition | 360,000 tested, 0.58% active | TR-FRET cullin neddylation, biochemical | calls only at 25 µM | AID 651699; in the data active = inhibition above about 36%
Of the large screens only hits and unclear results are named; the others gave an inactive call. In the library only some 1.8% were active in any assay of this set; here they are far more common.

CCOC(=O)C1CCc2c(ccc3ccccc23)N1CCC#N (centres undefined)	Neddylation inh active (not shown: UBC13 inh)
O=C(O)c1cccc(Sc2ccc(Br)cc2C(=O)O)c1	none
O=C(COC(=O)Cn1cnc2ccccc21)Nc1cccc(S(=O)(=O)N2CCOCC2)c1	none
O=[n+]1cc(-c2ccccc2)n([O-])c2c1CCC2	UHRF1 binding 20.9
CCOC(=O)CCc1nn(C)c(=O)c2ccccc12	none
CCCc1cc(=O)n2c(nc3ccccc32)[nH]1	Neddylation inh active
O=C(/C=C/[C@H]1O[C@@H](n2cnc3c(NC(=O)c4ccccc4)ncnc32)[C@H](O)[C@@H]1O)NCC(c1ccccc1)c1ccccc1	none (no result: UBC13 inh)
COc1cc(O)c(C(CCN2CCN(c3ccccc3)CC2)c2ccc(N(C)C)cc2)c(OC)c1 (centres undefined)	UHRF1 binding 22
CCCCNC(=O)C1c2ccccc2OCC(=O)N1C1CC1 (centres undefined)	UHRF1 binding 21 (no result: UBC13 inh)
CC(=O)NCCNC(=O)C1Cc2c(-c3cccc(NC(C)=O)c3)ccnc2O1 (centres undefined)	none (no result: UBC13 inh)
CCN1CCN(S(=O)(=O)c2ccc(F)c(C(=O)Nc3c(F)cc(F)cc3Br)c2)CC1	none
NS(=O)(=O)c1ccc(O)c(NC(=O)c2ccc([N+](=O)[O-])o2)c1	UHRF1 binding 42.0
O=C(C1CCCN(Cc2cccc(F)c2)C1)N1CCCCC1 (centres undefined)	none
COCCN(CCOC)Cc1c(O)ccc2c1O/C(=C\c1ccco1)C2=O	UHRF1 binding 25
O=C(Nc1cccc2nsnc12)c1cccnc1	UHRF1 binding 55
CC(=O)N(c1ccccc1)c1nc(/C=C/C(=O)Nc2c(C)cc(C)cc2C)cs1	UHRF1 binding 98.9
COc1ccc(S(N)(=O)=O)cc1C(N)=O	UHRF1 binding 22
COc1ccc(C(=O)Nn2c(SCC(=O)NC3CCCC3)nc3ccccc3c2=O)cc1	none
Cc1cccc(CNC(=O)CC2C(=O)NCCN2C2CCCC2)c1 (centres undefined)	none
Cc1cc[n+](CC[n+]2ccc(C)cc2)cc1	none
Cc1ccnc2nc(C(=O)Nc3ccc4c(c3)OCO4)nn12	UHRF1 binding 23.0
COc1cccc2[nH]c3c(N4CCCCC4)ncnc3c12	Neddylation inh active
O=C(CN1C(=O)/C(=C/c2ccco2)SC1=S)NC1CCS(=O)(=O)C1 (centres undefined)	UHRF1 binding 52.5
CS(=O)(=O)N(CC(=O)N1CCCCCC1)c1ccc(Cl)cc1	UHRF1 binding 29
COc1cccc(/C=C/C(=O)OCC(=O)N2c3ccccc3CC2C)c1OC (centres undefined)	Neddylation inh active
COCCNc1nc2ccccc2n1CC(=O)c1ccc(OC)c(OC)c1	none
O=[N+]([O-])c1cccc2c1ccc1ncccc12	UHRF1 binding 49.0
CN(Cc1ccco1)c1ncnc2ccc(-c3ccoc3)cc12	UHRF1 binding 22.2, Neddylation inh active
Cc1c(Cl)cccc1NC(=O)C1CCN(c2cnccn2)CC1	none
COc1ccc(CNC(=O)C/C(C)=N/NC(=O)c2cnccn2)cc1	none
CCN(CC)Cc1c(C)[nH]c2ccc(NC(C)=O)cc2c1=O	none (no result: UBC13 inh)
Cc1cc(Cl)ccc1NNC(N)=S	UHRF1 binding 22
COc1ccccc1NC(=O)COC(=O)c1cc([N+](=O)[O-])ccc1N1CCCC1	UHRF1 binding 35.4
CN1CCN(c2ccc(CNS(=O)(=O)c3ccsc3)cc2)CC1	none
CNC(=O)c1c(NC(=O)CCS(=O)(=O)c2ccc(Cl)cc2)sc2c1CCN(C(=O)OC)C2	none
COc1ccc(N(C(=O)c2ccco2)C(C(=O)NC2CCCC2)c2ccncc2)cc1OC (centres undefined)	UHRF1 binding 23.1
O=C(Oc1c(CN2CCOCC2)cc(Cl)c2cccnc12)c1ccccc1F	UHRF1 binding 22
Cc1cccc(/C=C2/Sc3ccc(C(=O)N4CCOCC4)cc3NC2=O)c1	none
CCOC(=O)C(=O)Cc1cccnn1	UHRF1 binding 25 (no result: UBC13 inh)
OCCN(CCO)CC(O)COc1ccc2c(c1)OCO2 (centres undefined)	UHRF1 binding 67
CSc1ccc(S(=O)(=O)NCC(=O)OC(C)C(=O)NCc2ccccc2)cc1[N+](=O)[O-] (centres undefined)	UHRF1 binding 27
CCOc1ccc(OCC)c(NC(=O)CN2CCN(c3cc(C)ccc3C)CC2)c1	none
COc1cccc(C(=O)NCc2nnc(SCC(=O)Nc3nccs3)n2-c2ccccc2)c1	UHRF1 binding 95
